Results reported in PubChem BioAssay AID504734 (The Scripps Research Institute Molecular Screening Center, 2011).
The whole screen tested about 340,000 compounds, of which about 730 (0.21%) were called active.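 The calls were made as follows: active = inhibition above the mean over all tested compounds plus 3 SD (cut at about 21% in these data); inactive = the rest.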 This excerpt belongs to a sample that is enriched for actives.

The compounds below were run against Toll-like receptor 9 (Homo sapiens) + Myeloid differentiation primary response protein MyD88 (Homo sapiens) (UniProt Q9NR96+Q99836) (assay: inhibitors of TLR9-MyD88 association in cells, primary screen, cell-based, CHO, BLA complementation, fluorescence (AID 504734;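 also: 0% = DMSO only wells and 100% = clavulanate BLA inhibitor control wells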)). Settings: CHO BLA complementation TLR9-MyD88, CCF4 FRET ratio; at 4.98 µM; active compounds read high.
Chain of Toll-like receptor 9 (Homo sapiens) + Myeloid differentiation primary response protein MyD88 (Homo sapiens) (Q99836 whole entry, looked up): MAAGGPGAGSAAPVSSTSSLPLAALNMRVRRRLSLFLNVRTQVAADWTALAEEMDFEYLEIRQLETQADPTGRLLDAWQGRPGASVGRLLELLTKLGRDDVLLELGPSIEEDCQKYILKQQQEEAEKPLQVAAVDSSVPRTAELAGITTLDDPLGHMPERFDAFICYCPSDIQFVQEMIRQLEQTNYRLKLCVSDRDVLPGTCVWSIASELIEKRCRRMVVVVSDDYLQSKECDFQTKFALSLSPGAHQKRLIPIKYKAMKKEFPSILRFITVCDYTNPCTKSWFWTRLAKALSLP
Chain of Toll-like receptor 9 (Homo sapiens) + Myeloid differentiation primary response protein MyD88 (Homo sapiens) (Q9NR96 whole entry, looked up): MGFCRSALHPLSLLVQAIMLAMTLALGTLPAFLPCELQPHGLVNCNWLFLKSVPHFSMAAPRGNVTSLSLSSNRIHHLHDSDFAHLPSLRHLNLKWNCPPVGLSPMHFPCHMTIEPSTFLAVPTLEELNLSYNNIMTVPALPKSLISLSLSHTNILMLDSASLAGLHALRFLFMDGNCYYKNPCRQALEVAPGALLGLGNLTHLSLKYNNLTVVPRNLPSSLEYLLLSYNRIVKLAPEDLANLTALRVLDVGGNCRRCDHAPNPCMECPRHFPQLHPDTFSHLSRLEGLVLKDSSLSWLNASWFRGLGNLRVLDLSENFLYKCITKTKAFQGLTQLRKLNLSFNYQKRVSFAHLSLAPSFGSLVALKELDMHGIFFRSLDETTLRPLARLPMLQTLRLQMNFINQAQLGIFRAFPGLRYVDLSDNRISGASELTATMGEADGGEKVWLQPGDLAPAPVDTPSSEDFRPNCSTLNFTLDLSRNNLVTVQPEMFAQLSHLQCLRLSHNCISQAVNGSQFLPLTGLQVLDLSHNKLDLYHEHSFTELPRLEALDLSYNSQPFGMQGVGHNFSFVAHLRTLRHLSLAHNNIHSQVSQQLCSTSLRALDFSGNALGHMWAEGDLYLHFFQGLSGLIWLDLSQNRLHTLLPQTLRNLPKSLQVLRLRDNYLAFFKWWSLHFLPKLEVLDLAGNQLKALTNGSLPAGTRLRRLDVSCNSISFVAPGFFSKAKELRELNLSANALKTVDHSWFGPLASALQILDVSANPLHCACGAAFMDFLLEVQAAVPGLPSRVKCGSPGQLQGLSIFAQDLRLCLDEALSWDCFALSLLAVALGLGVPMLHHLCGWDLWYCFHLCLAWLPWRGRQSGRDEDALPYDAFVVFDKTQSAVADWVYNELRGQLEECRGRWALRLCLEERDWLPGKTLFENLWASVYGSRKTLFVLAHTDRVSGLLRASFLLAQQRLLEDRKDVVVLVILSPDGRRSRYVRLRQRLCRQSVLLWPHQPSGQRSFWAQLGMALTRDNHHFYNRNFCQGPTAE

inhibition, active:
O=[N+]([O-])c1ccc(N/N=C/c2ccccc2)cc1 21.1%, COc1ccc(OC)c(N=Cc2c(O)[nH]c3ccccc23)c1 41.1%, Cc1cccc(CS(=O)(=O)c2ncc(Cl)c(C(=O)Nc3ccc(F)cc3)n2)c1 35.3%, COC(=O)Cc1cc(=O)oc2c(C)c(O)ccc12 21.6%, Cc1cccc2cc3c(N)c(C(=O)N4CCCc5ccccc54)sc3nc12 32.5%, NS(=O)(=O)c1ccc(NC(=O)COC(=O)c2c3c(nc4ccccc24)/C(=C\c2ccc4c(c2)OCO4)CCC3)cc1 25.9%, O=C1NC(=O)C2C1C(c1ccc([N+](=O)[O-])cc1)=NN2Cc1ccccc1 (stereo not given) 27.8%, COc1ccccc1CSc1ncc(-c2ccc([N+](=O)[O-])cc2)[nH]1 21.5%

inhibition, inactive:
CC1(C)CCc2nc(SCc3ccccc3)c(C#N)cc2C1 -6.7%, Cc1cc2cc3n(c2nn1)N=C(Cl)CC3 -2.59%, C[n+]1ccc(C(=O)NCc2ccccc2)cc1 -10.2%, CC(OC(=O)c1ccc(NC(=O)CC#N)cc1)C(=O)Nc1ccc(S(=O)(=O)N2CCCC2)cc1 (stereo not given) 0.94%, O=C(NCCN1CCOCC1)C1CCN(S(=O)(=O)c2ccccc2)CC1 -8.07%, Cc1[nH]c2ccccc2c1C(=O)C(=O)NCc1nnnn1-c1cccc(F)c1 7.75%, O=[N+]([O-])c1ccc(N=NNc2ccc([N+](=O)[O-])cc2)cc1 -10.5%, COc1ccc(NC(=O)CCCOc2ccc(C(C)=O)cc2)cc1S(=O)(=O)N1CCCCC1 -6.11%, Cc1nc2ccccc2nc1CC(O)(c1ccccc1)c1ccccc1 2.03%, C[C@H]1CN([C@@H](C)CO)S(=O)(=O)c2ccc(Br)cc2O[C@H]1CN(C)C(=O)c1cnccn1 5.72%, Cc1ccc2cccc([N+](=O)[O-])c2n1 4.24%, Cn1ncc([N+](=O)[O-])c1C(=O)Nc1cc(Cl)ccc1Cl -11.5%, CCOC(=O)c1cc(-c2sc(NC(=O)c3ccccc3)nc2C)n(CCO)n1 2.6%, OCCNc1nc(Nc2ccc(Cl)c(Cl)c2)nc2ccccc12 -0.91%, Nc1ccccc1-c1nc2ccncc2[nH]1 5.69%, CC1CCCC(C)N1C(=O)COC(=O)c1ccccc1C(=O)c1ccccc1 (stereo not given) -3.35%, COCCCn1c(C(=O)NC2CCCCC2)cc2c(=O)n3cccc(C)c3nc21 -12.6%, CCN(CC)C(=O)C1=C(C)N(Cc2ccc(OC)cc2)C(=O)C(CC(=O)NCc2ccco2)C1 (stereo not given) 7.39%, CN1CN(C)c2ccc([N+](=O)[O-])c3cccc1c23 -8.31%, COc1ccc(/C=C2\SC(=S)N(CCC(=O)N3CCOCC3)C2=O)cc1OC -12.7%, COc1cccc2sc3cc(NCC[C@@H]4CCCN4C)ccc3c(=O)c12 0.85%, Nc1cc(=O)c2[nH]cnc2[nH]1 2.53%, Cc1cc([N+](=O)[O-])ccc1NCc1cccc([N+](=O)[O-])c1 -1.82%, NC(=O)C1(Nc2ccccc2Cl)CCCC1 -10.1%, O=Cc1cn(-c2ccccc2)nc1-c1ccccn1 -5.05%, COc1ccc(NC(=O)CN2C(=O)NC(C)(c3ccccc3)C2=O)cn1 (stereo not given) 4.63%, O=C(Nc1ccc(F)cc1)c1ccc(S(=O)(=O)NCc2cccnc2)cc1 -9.53%, NC(=O)c1ccc(NC(=O)COC(=O)c2c3c(nc4ccccc24)/C(=C\c2ccc4c(c2)OCO4)CCC3)cc1 8.83%, COCOCCn1cc(CN2CCS(=O)(=O)N(Cc3ccc(-c4ccc(OC)cc4)cc3)C(CC(C)C)C2=O)nn1 (stereo not given) -1.5%, C[C@H]1CN([C@@H](C)CO)C(=O)CCCn2cc(nn2)CO[C@@H]1CN(C)S(=O)(=O)c1cccs1 -3.23%, CCN1CCCC1CNC(=O)c1ccc2c(c1)NC(=O)/C(=C\c1ccccc1F)S2 (stereo not given) 5.07%, COc1ccc(C2CC(c3ccc(C)cc3)Nc3ncnn32)cc1 (stereo not given) 1.5%, COc1ccc(-c2ccc(Nc3ccc(S(=O)(=O)N4CCCC4)cc3)nn2)cc1OC -1.95%, CCOC(=O)c1c(NC(=S)SC)sc(C(=O)N2CCc3ccccc3C2)c1C -0.74%, Cc1ccc(C(=O)N2CCCc3ccccc32)c(Cl)c1 -5.91%, O=C(O)c1ccccc1Cc1ccc(F)c2ccccc12 0.89%, NC(=O)CSc1nnc(-c2cccc(S(=O)(=O)N3CCOCC3)c2)o1 10.4%
